S2 tox: cell viability loss in ATXN counter-screen. Potency, µM (highest dose often 56.7 µM), usual class: cytotoxic. 0.49% of 400,000 active. S2 cells (HEK-293 line with an ATXN2-luciferase reporter) viability, CellTiter-Fluor protease fluorescence, 24 h. AID 651635; note: nearly all actives have a fitted effect of over 40% in size
HT1080 IDH1KD tx: kills HT-1080 cells with IDH1 knockdown; AID 686971; 2% of 360,000 active; Potency, µM (titrated, usually from 46.1 µM), for the others: top-dose activity, negative = toxicity, usual class: cytotoxic; HT-1080 IDH1 knockdown viability, ATP luminescence, 48 h;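 note: 0% = DMSO wells and -100% = cell-free medium wells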
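In this qHTS, HT-1080 cells depleted of IDH1 are exposed for 48 h at 37 °C to compound titrations. Toxicity is scored from CellTiter-Glo luminescence, with DMSO as full viability and medium alone as none.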
ATXN2 expr inh: inhibitors of ATXN2 expression. HEK-293 ATXN2-luciferase reporter, luminescence, 24 h. Potency, µM (titrated, usually from 57 µM), for inactives: at the top dose activity change, negative = inhibition, usual class: inhibitors. 0.72% of 360,000 active; note: % is set by controls: 0 for no effect and ±100 for the full control effect; nearly all actives have a fitted effect of over 55% in size
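qHTS (up to 57 uM final) was run with 24 h compound exposure of reporter cells at 37 °C. Each well was multiplexed: SteadyGlo luminescence measured ATXN2-luciferase expression after a fluorogenic Gly-Phe-AFC viability readout (25 uM final).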
KB-V1 MDR tox: KB-V1 MDR subline cytotoxicity; 3.4% of 400,000 active; AID 1347076; KB-V1 MDR cells viability, CellTiter-Glo, 72 h; Potency, µM (series often up to 46.1 µM), actives largely listed as cytotoxic; note: % is set by controls: 0 for no effect and ±100 for the full control effect; nearly all actives have a fitted effect of over 60% in size
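KB-V1 cells (P-gp-expressing MDR subline of KB-3-1) in phenol-red-free DMEM with 10% FBS were exposed to library compounds over a concentration series for 72 h at 37 degrees C. Viability read by CellTiter-Glo luminescence; concentration-effect curves fitted after normalization.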
HT1080NT lethal: kills 2HG-producing HT-1080-NT fibrosarcoma cells; HT-1080-NT fibrosarcoma viability, CellTiter-Glo ATP luminescence, 48 h; 1.6% of 360,000 active; Potency, µM (top dose mostly 46.1 µM), inactives show top-dose activity, negative = less viability, most hits filed as cytotoxic;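 note: NT is the 2HG producing partner of a matched IDH1 knockdown line; 0% = DMSO-treated cells and -100% = media-only wells without cells; nearly all actives have a fitted effect of over 55% in size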
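750 cells/well, RPMI + 5% FBS; 2 h settle, compound pin-transfer, 48 h at 37 degrees C. CellTiter-Glo 10 min RT, luminescence. Normalized to DMSO and media-only wells.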
KB-3-1 cytotox: KB-3-1 parental cell cytotoxicity | KB-3-1 viability, CellTiter-Glo ATP luminescence, 72 h | Potency, µM (doses to about 46.1 µM), most hits filed as cytotoxic | 1.4% of 400,000 active; note: % is set by controls: 0 for no effect and ±100 for the full control effect; nearly all actives have a fitted effect of over 60% in size
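72 h, 37 °C compound treatment of KB-3-1 parental cells; CellTiter-Glo added, 10 min, luminescence read. Data corrected against DMSO-only plates and normalized before curve fitting.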
The depositor's hits bear a star; [ ] = another dose, or the depositor's remark. Rows were chosen to be rich in hits. Some 6.2% of all compounds tested hit in one or more screens of this group. Calls come from the whole dose curve; as a rule, active = well fitted curve in the direction sought with a large enough effect; inconclusive = small, poorly fitted or top-dose-only effect, or another doubt; inactive = no such curve, though single readings can be large; an effect the other way counts as inactive or inconclusive. Potency is the fitted concentration of half-maximal effect.

Results for CCCC(=O)Nc1cc(C(=O)N2CCC3(CC2)OCCO3)ccc1S(=O)(=O)c1ccc(C)cc1 ?
S2 tox: inactive; HT1080 IDH1KD tx: -1.9%; ATXN2 expr inh: -5.6%; KB-V1 MDR tox: 10.3µM*; HT1080NT lethal: 4.1%; KB-3-1 cytotox: inactive

What do the screens show for `Cc1oc(-c2ccc(Cl)cc2)nc1CN1C(=O)CN=C(c2ccccc2)c2ccccc21`?
S2 tox: inconclusive; ATXN2 expr inh: inconclusive; KB-V1 MDR tox: inactive; KB-3-1 cytotox: inactive

What do the screens show for `Cc1cc(NC(=O)CCl)nn1C`?
S2 tox: inactive; HT1080 IDH1KD tx: inconclusive; ATXN2 expr inh: -1.1%; KB-V1 MDR tox: 20.6µM*; HT1080NT lethal: inconclusive; KB-3-1 cytotox: 13µM*

How did COc1ccc(OCC(=O)Nc2ccc(Cl)cc2C(=O)c2ccccc2)cc1 do in these assays?
S2 tox: inactive; HT1080 IDH1KD tx: 0.9%; ATXN2 expr inh: -8.0%; KB-V1 MDR tox: inactive; HT1080NT lethal: 9.8%; KB-3-1 cytotox: inactive

Results for CC(O)(CS(=O)(=O)c1cccc(C(F)(F)F)c1)C(=O)Nc1cccc(C(F)(F)F)c1 (stereo not given) ?
S2 tox: inactive; HT1080 IDH1KD tx: inconclusive; ATXN2 expr inh: -15.5%; KB-V1 MDR tox: inactive; HT1080NT lethal: 4.7%[9.24 µM]; KB-3-1 cytotox: inactive

How did C[N+](C)(C)CC1CCCc2ccccc2C1=O (stereo not given) do in these assays?
S2 tox: inconclusive; HT1080 IDH1KD tx: 5.8µM*; ATXN2 expr inh: inconclusive; KB-V1 MDR tox: inactive; HT1080NT lethal: inconclusive; KB-3-1 cytotox: inconclusive

How did COc1cc2nc(N3CCCN(C)CC3)nc(N(C)C3CCN(C)CC3)c2cc1OC do in these assays?
KB-V1 MDR tox: inactive; KB-3-1 cytotox: inactive

Results for CC(C)(C)c1cc([N+](=O)[O-])cc(C(C)(C)C)c1O ?
S2 tox: inconclusive; HT1080 IDH1KD tx: inconclusive; ATXN2 expr inh: inconclusive; KB-V1 MDR tox: inactive; HT1080NT lethal: inconclusive; KB-3-1 cytotox: 11.6µM*

Results for CCCCn1c(-c2nonc2NC(=O)c2ccccc2Cl)nc2ccccc21 ?
S2 tox: inconclusive; HT1080 IDH1KD tx: -4.5%; KB-V1 MDR tox: inconclusive; HT1080NT lethal: -15.2%; KB-3-1 cytotox: 3.26µM*

How did Cc1ccc(/C=C2\C(=O)NC(=S)N(c3ccccc3F)C2=O)s1 do in these assays?
S2 tox: inconclusive; HT1080 IDH1KD tx: inconclusive; ATXN2 expr inh: 31.6µM*; KB-V1 MDR tox: inactive; HT1080NT lethal: inconclusive; KB-3-1 cytotox: inconclusive

What do the screens show for `O=C1NCN(c2ccccc2)C12CCN(C(CCc1ccccc1)c1nnnn1C1CCCC1)CC2` (stereo not given)?
S2 tox: 31.6µM*; HT1080 IDH1KD tx: inconclusive; ATXN2 expr inh: inconclusive; KB-V1 MDR tox: inconclusive; HT1080NT lethal: inconclusive; KB-3-1 cytotox: inconclusive

What do the screens show for `CC12CCC(=O)C=C1C=CC1C2CCC2(C)C(O)CCC12` (stereo not given)?
S2 tox: inactive; HT1080 IDH1KD tx: -19.7%; ATXN2 expr inh: 9.2%; KB-V1 MDR tox: 2.06µM*; HT1080NT lethal: -4.4%; KB-3-1 cytotox: 8.2µM*

Results for O=[N+]([O-])c1ccc(N2CCNCC2)cc1NCc1ccco1 ?
S2 tox: inactive; HT1080 IDH1KD tx: 2.0%; ATXN2 expr inh: -6.3%; KB-V1 MDR tox: inactive; HT1080NT lethal: 5.8%; KB-3-1 cytotox: inactive

How did CC12CCC(=O)C=C1CC(N1CC1)C1C2CCC2(C)C(O)CCC12 (stereo not given) do in these assays?
S2 tox: inactive; HT1080 IDH1KD tx: 1.6%; ATXN2 expr inh: -34.7%; KB-V1 MDR tox: inconclusive; HT1080NT lethal: 10.2%; KB-3-1 cytotox: inconclusive

How did COc1ccc(-c2nc(CN3C(=O)CN=C(c4ccccc4)c4cc(Cl)ccc43)c(C)o2)cc1 do in these assays?
ATXN2 expr inh: inconclusive; KB-V1 MDR tox: inconclusive; KB-3-1 cytotox: inactive

What do the screens show for `CCC(C)C1NC(=O)C(NC(=O)C(CC(C)C)N(C)C(=O)C2CCCN2C(=O)C(C)O)C(C)OC(=O)C(Cc2ccc(OC)cc2)N(C)C(=O)C2CCCN2C(=O)C(CC(C)C)NC(=O)[C@H](C)C(=O)[C@H](C(C)C)OC(=O)CC1O` (stereo not given in full)?
S2 tox: 0.0134µM*; HT1080 IDH1KD tx: 0.013µM*; ATXN2 expr inh: inconclusive; KB-V1 MDR tox: 8.2µM*; HT1080NT lethal: 0.231µM*; KB-3-1 cytotox: 0.164µM*

What do the screens show for `CCOC(=O)[C@]12Cc3ccccc3[C@H]1N(C(C)C)C(=O)c1cc(OC)ccc12`?
HT1080 IDH1KD tx: 16.4µM*; ATXN2 expr inh: inconclusive; KB-V1 MDR tox: 4.11µM*; HT1080NT lethal: inconclusive; KB-3-1 cytotox: 3.66µM*

What do the screens show for `O=[N+]([O-])c1ncc[nH]1`?
ATXN2 expr inh: -2.8%

How did CC(=O)OC1C(O)C(C)OC(OC2C(OC(=O)C3CCC4C(C3)OC3(CC(OC(=O)/C=C/c5ccccc5)C(C)CO3)C43CO3)OC(C)C(O)C2OC(C)=O)C1O (stereo not given) do in these assays?
S2 tox: inconclusive; HT1080 IDH1KD tx: 0.0651µM*; ATXN2 expr inh: 0.212µM*; KB-V1 MDR tox: inconclusive; HT1080NT lethal: 0.13µM*; KB-3-1 cytotox: 0.184µM*

What do the screens show for `CC1(c2ccccc2)CC(C)(C)N2C(=O)C3(C(C#N)=C(N)Oc4cc(O)ccc43)c3cccc1c32` (stereo not given)?
S2 tox: inconclusive; HT1080 IDH1KD tx: inconclusive; ATXN2 expr inh: inconclusive; KB-V1 MDR tox: 20.6µM*; HT1080NT lethal: inconclusive; KB-3-1 cytotox: inactive

What do the screens show for `CC(=O)OC(C)(C)/C=C/C(=O)C(C)(O)C1C(O)CC2(C)C3CC=C4C(CC(O)C(=O)C4(C)C)C3(C)C(=O)CC12C` (stereo not given)?
HT1080 IDH1KD tx: 0.0461µM*; ATXN2 expr inh: inconclusive; KB-V1 MDR tox: 0.461µM*; HT1080NT lethal: 0.116µM*; KB-3-1 cytotox: 0.164µM*

How did CCN(CC)C(=O)[C@@H]1C=C2c3cccc4[nH]cc(c34)C[C@H]2N(C)C1 do in these assays?
S2 tox: inconclusive; ATXN2 expr inh: -16.8%[222 µM]

Results for CCn1c(C)c(C(=O)NCCc2ccccc2)c2cc(OC)ccc21 ?
S2 tox: inactive; HT1080 IDH1KD tx: -11.5%; ATXN2 expr inh: 4.7%; KB-V1 MDR tox: inactive; HT1080NT lethal: -1.1%; KB-3-1 cytotox: inactive

Results for NC(Cc1ccc(Cl)cc1)c1csc(Nc2ccccn2)n1 (stereo not given) ?
S2 tox: inconclusive; HT1080 IDH1KD tx: inconclusive; ATXN2 expr inh: 22.4µM*; KB-V1 MDR tox: inactive; HT1080NT lethal: 23.1µM*; KB-3-1 cytotox: inactive

Source: PubChem BioAssay (National Center for Advancing Translational Sciences (NCATS))
